From PubChem BioAssay
The source made the active and inactive calls.

What was measured:
[1] = test system: PRMT1 (protein arginine N-methyltransferase 1); experiment: PRMT1 binders on small-molecule microarrays, primary screen, biochemical, small-molecule microarray, 635 nm fluorescence (AID 1088); settings: small-molecule microarray binding, higher = more signal;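 further: binding of Prmt1 protein to compounds spotted on small-molecule microarray slides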
[2] = yeast growth modulation, basal conditions, primary screen, YJM789 clinical isolate, OD600, 24 h (AID 1089);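 further: growth of clinical yeast isolate S. cerevisiae YJM 789 seeded 1000 cells per well; test concentration not given here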; settings: S. cerevisiae YJM789 growth, higher = more signal, called active from +8 up or from −8 down
[3] = fission yeast growth modulation, primary screen, strain 972, OD600, 24 h, no modulator (AID 1090);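 further: basal condition with compound alone and no growth modifier present; test concentration not given here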; settings: S. pombe 972 growth, higher = more signal, called active from +8 up or from −8 down
[4] = S. cerevisiae growth modulation with rapamycin, primary screen, strain BY4716, OD600, 96 h (AID 1091); settings: higher = more signal, called active from +8 up or from −8 down; further: test concentration not given here
[5] = molecular target: Torsin-1A-interacting protein 2 (Homo sapiens) (UniProt Q8NFQ8); experiment: LULL1 binders on small-molecule microarray, primary screen, cell lysate, human LULL1 lysate, 635/667 nm fluorescence (AID 1092); settings: hLULL1 lysate binding, 635 nm fluorescence, higher = more signal;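 further: probe is lysate of COS7 cells overexpressing human LULL1; score merges per-feature 667 nm fluorescence with signal-to-noise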
Torsin-1A-interacting protein 2 (Homo sapiens), sequence (Q8NFQ8 whole entry, looked up): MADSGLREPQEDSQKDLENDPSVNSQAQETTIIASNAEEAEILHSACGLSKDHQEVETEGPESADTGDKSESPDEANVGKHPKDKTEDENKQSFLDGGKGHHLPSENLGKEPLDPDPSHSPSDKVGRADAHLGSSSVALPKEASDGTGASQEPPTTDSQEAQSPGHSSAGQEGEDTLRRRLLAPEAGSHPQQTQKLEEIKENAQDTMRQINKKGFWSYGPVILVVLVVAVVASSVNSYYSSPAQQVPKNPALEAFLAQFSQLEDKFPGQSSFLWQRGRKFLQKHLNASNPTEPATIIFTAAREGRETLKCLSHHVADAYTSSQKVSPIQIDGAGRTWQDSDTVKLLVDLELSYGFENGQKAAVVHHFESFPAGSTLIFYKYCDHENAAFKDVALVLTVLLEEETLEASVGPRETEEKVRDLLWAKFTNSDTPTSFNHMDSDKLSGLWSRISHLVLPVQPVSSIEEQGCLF

[6] = E. coli growth modulation, two-sided OD650, primary screen, E. coli filamentation project, strain DRC41, 24 h (AID 1093); settings: OD650, 24 h, higher = more signal, called active from +8 up or from −8 down;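 further: MC1000 strain lacking acrAB efflux and sulA so SOS filamentation is blocked; test concentration not given here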
[7] = small-molecule microarray binders of probe aLefty2, primary screen, biochemical, biotinylated probe, 635/667 nm fluorescence (AID 1094); settings: higher = more signal;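 further: score merges spot fluorescence near 667 nm with spot signal-to-noise ratio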
[8] = test system: Noggin (protein binding on small-molecule microarray); experiment: Noggin binders on small-molecule microarray, primary screen, biochemical, 635/667 nm fluorescence (AID 1095); settings: 635 nm fluorescence, higher = more signal;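 further: score merges 667 nm feature fluorescence with signal to noise over triplicate slides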
[9] = molecular target: Neurogenic locus notch homolog protein 3 (Homo sapiens) (UniProt Q9UM47); experiment: NOTCH3 binders on small-molecule microarray, primary screen, biochemical, 635/667 nm fluorescence (AID 1096); settings: NOTCH3 binding, 635 nm fluorescence, higher = more signal
Neurogenic locus notch homolog protein 3 (Homo sapiens), sequence (Q9UM47 whole entry, looked up): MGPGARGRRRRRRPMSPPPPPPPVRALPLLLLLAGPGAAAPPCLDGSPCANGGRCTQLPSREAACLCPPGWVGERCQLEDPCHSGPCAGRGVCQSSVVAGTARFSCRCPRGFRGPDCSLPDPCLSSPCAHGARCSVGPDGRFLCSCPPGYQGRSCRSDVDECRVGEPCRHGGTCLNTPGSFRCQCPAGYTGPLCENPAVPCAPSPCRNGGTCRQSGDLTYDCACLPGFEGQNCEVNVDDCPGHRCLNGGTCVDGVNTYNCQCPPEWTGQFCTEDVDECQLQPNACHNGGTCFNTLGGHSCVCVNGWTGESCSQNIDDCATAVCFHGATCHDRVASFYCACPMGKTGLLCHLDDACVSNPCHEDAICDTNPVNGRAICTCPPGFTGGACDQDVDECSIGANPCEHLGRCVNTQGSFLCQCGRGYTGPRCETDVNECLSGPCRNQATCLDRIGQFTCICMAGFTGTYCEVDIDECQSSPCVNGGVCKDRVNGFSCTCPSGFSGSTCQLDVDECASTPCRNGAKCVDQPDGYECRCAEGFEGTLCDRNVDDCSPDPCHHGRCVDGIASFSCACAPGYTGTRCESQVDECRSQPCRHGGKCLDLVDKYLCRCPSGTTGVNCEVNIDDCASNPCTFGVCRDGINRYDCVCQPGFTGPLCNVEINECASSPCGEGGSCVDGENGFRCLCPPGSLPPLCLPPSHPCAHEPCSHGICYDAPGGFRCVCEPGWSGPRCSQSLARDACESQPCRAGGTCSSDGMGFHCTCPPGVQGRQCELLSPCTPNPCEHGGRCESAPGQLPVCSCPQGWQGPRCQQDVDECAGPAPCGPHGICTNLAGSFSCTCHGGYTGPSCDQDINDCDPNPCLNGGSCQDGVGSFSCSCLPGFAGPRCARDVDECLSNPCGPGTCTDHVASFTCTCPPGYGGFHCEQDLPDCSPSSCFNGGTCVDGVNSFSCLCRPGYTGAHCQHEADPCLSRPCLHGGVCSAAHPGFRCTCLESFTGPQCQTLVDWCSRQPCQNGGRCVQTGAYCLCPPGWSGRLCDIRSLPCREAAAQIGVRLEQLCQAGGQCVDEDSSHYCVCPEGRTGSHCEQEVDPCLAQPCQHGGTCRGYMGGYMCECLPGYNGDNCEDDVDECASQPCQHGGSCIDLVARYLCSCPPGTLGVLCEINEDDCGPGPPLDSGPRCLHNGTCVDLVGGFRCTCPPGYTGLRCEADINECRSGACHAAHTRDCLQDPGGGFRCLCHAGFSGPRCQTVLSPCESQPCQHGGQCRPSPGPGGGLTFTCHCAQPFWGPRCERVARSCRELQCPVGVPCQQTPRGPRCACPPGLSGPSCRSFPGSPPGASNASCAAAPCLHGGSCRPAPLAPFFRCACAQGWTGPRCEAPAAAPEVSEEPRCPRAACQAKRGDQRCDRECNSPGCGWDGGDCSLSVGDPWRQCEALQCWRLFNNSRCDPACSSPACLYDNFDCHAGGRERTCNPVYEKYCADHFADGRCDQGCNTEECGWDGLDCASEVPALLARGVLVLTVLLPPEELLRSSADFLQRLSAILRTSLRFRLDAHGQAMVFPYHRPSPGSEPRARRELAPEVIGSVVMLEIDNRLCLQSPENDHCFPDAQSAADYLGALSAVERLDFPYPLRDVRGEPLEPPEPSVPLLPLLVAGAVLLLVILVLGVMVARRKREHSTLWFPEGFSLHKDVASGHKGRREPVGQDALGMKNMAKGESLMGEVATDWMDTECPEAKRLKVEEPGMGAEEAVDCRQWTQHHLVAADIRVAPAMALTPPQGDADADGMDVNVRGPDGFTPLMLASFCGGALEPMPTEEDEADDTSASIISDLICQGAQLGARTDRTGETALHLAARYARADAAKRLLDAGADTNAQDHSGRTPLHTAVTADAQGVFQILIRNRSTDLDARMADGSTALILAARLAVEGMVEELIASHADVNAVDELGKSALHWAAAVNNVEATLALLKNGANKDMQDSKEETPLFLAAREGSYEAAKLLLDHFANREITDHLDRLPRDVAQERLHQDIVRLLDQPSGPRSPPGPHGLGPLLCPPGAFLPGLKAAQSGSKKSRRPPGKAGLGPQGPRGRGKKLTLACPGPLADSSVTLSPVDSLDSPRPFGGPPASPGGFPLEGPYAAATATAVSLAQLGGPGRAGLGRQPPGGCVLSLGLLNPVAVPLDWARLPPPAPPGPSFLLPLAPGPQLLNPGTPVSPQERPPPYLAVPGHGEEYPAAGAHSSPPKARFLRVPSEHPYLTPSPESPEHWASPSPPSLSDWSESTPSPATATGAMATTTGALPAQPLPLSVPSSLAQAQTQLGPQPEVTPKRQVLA

[10] = small-molecule microarray binders of probe aEGFR, primary screen, biochemical, biotinylated probe, 635/667 nm fluorescence (AID 1097); settings: higher = more signal;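 further: probe is a biotinylated anti-EGFR antibody binding compounds printed on slides; score combines fluorescence near 667 nm and signal to noise of each spot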
[11] = test system: Plasmodium falciparum Sir2 (PF13_0152, Sir2A); experiment: pfSir2 binders on small-molecule microarrays, primary screen, biochemical, small-molecule microarray, 635 nm fluorescence (AID 1098); settings: small-molecule microarray binding, fluorescence 635 nm; higher = more signal;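 further: score merges spot fluorescence intensity with its signal-to-noise ratio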
[12] = small-molecule microarray binders of probe aDKK1, primary screen, biochemical, biotinylated probe, 635/667 nm fluorescence (AID 1099); settings: higher = more signal;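 further: score merges 667nm spot fluorescence with signal to noise across triplicate slides; reference of the scale not given here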
[13] = small-molecule microarray binders of probe aCHRDL2, primary screen, biochemical, biotinylated probe, 635/667 nm fluorescence (AID 1100); settings: higher = more signal
[14] = splicing luciferase reporter signal modulators, primary screen, spliceosome inhibition project, cell-based, HEK293, splice +/- reporter (AID 1101); settings: luminescence, 24 h, higher = more signal, called active from +8 up or from −8 down;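 further: HEK293 cells carrying a splicing-competent luciferase reporter gene; test concentration not given here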
[15] = molecular target: Fibroblast growth factor 10 (Homo sapiens) (UniProt O15520); experiment: FGF10 binders on small-molecule microarrays, primary screen, biochemical, small-molecule microarray, 635 nm fluorescence (AID 1102); settings: FGF10 binding, fluorescence 635 nm, higher = more signal
Fibroblast growth factor 10 (Homo sapiens), sequence (O15520 whole entry, looked up): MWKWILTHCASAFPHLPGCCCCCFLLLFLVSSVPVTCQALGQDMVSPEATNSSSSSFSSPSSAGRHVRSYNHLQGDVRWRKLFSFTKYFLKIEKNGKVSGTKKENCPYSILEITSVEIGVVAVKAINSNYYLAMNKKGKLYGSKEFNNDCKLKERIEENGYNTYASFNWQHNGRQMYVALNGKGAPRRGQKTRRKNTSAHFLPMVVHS

[16] = test system: glycogen synthase kinase-3 (GSK3A per assay name; protocol says GSK3B); experiment: GSK3 binders on small-molecule microarrays, primary screen, biochemical, small-molecule microarray, 635 nm fluorescence, GSK3A (AID 1103); settings: small-molecule microarray binding, fluorescence 635 nm; higher = more signal; further: the record names both GSK3A and GSK3B
[17] = molecular target: Epidermal growth factor receptor (Homo sapiens) (UniProt P00533); experiment: EGFR binders on small-molecule microarrays, primary screen, biochemical, small-molecule microarray, 635 nm fluorescence (AID 1104); settings: EGFR binding, higher = more signal;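 further: score merges 667 nm emission intensity with spot signal to noise over triplicate slides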
Epidermal growth factor receptor (Homo sapiens), sequence (P00533 whole entry, looked up): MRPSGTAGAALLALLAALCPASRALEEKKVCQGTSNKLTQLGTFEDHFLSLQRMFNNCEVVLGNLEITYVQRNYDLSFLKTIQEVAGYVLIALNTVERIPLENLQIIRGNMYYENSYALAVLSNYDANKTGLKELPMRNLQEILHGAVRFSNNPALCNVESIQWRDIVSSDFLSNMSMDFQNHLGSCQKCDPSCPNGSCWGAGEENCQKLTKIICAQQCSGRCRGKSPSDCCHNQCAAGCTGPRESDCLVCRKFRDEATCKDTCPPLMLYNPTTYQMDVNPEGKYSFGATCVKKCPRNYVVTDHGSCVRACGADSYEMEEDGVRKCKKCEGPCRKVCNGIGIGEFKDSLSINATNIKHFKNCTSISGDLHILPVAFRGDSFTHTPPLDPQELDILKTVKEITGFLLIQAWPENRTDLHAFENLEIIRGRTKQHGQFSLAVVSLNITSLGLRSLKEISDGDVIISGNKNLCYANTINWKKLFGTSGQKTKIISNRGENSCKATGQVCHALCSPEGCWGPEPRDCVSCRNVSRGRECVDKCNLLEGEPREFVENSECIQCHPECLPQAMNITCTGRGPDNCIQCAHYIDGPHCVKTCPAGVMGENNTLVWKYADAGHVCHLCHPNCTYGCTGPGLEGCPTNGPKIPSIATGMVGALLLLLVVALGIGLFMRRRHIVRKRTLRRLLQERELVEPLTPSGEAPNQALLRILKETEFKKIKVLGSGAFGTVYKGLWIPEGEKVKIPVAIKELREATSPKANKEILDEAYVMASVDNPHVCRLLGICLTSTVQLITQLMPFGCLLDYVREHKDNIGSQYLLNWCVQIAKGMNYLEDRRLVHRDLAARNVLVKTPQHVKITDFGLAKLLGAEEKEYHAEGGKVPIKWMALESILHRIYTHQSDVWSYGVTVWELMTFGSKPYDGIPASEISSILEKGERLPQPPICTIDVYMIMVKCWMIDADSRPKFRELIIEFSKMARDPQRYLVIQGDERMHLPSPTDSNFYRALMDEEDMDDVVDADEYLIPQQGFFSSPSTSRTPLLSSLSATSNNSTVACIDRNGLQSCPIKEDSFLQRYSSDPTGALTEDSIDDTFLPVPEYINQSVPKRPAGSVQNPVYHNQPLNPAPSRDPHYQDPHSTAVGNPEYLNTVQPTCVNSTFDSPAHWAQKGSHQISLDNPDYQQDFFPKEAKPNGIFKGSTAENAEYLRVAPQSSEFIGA

[18] = molecular target: Follistatin-related protein 3 (Homo sapiens) (UniProt O95633); experiment: FSTL3 binders on small-molecule microarrays, primary screen, biochemical, small-molecule microarray, 635 nm fluorescence (AID 1105); settings: FSTL3 binding, higher = more signal;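 further: score merges emission near 667 nm and signal to noise per printed spot across three slides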
Follistatin-related protein 3 (Homo sapiens), sequence (O95633 whole entry, looked up): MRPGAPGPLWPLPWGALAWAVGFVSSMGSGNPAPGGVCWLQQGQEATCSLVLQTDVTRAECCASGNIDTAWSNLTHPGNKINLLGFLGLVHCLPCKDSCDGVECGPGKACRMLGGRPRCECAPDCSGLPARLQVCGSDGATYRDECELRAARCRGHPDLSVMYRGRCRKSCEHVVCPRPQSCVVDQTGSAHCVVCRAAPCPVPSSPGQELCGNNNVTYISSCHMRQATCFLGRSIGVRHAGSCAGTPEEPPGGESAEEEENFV

[19] = molecular target: Dickkopf-related protein 1 (Homo sapiens) (UniProt O94907); experiment: DKK1 binders on small-molecule microarrays, primary screen, biochemical, small-molecule microarray, 635 nm fluorescence scan (AID 1106); settings: DKK1 binding, higher = more signal;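 further: score merges emission near 667 nm with signal to noise over three replicate slides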
Dickkopf-related protein 1 (Homo sapiens), sequence (O94907 whole entry, looked up): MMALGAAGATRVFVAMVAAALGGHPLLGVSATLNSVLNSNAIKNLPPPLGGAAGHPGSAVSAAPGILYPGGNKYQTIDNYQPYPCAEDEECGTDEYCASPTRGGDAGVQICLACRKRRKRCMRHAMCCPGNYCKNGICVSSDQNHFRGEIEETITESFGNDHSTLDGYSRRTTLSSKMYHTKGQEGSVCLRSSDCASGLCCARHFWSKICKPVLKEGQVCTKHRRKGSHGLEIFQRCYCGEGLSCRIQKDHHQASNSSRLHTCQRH

[20] = test system: Inhibin beta A chain (activin A); experiment: INHBA (activin A) binders on microarrays, primary screen, biochemical, small-molecule microarray, 635 nm fluorescence scan (AID 1107); settings: small-molecule microarray binding, higher = more signal;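 further: mouse activin A protein probed at 4.33 µg/mL on printed slides; score merges bound-protein fluorescence near 667 nm with spot signal-to-noise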

SMILES: COc1cccc([C@@H]2Oc3ccc(OC)cc3C(=O)[C@H]2O)c1
- composite z-score [1]: 0.597
- z-score [2]: -2.23 (inactive)
- z-score [3]: -4.98 (inactive)
- z-score [4]: -2.1 (inactive)
- composite z-score [5]: 0.704
- z-score [6]: 0.349 (inactive)
- composite z-score [7]: -0.173
- composite z-score [8]: 0.052
- composite z-score [9]: 0.415
- composite z-score [10]: -0.0697
- composite z-score [11]: -0.117
- composite z-score [12]: -0.172
- composite z-score [13]: -0.705
- z-score [14]: -2.47 (inactive)
- composite z-score [15]: 0.606
- composite z-score [16]: 0.184
- composite z-score [17]: 0.469
- composite z-score [18]: 0.525
- composite z-score [19]: 0.527
- composite z-score [20]: 0.0204

SMILES: C=CC[C@@H]1C=C[C@H](ON=C(C)CCC(=O)OC[C@H]2O[C@H](C#Cc3ccccc3)C=C[C@@H]2Oc2ccc(C)cc2)[C@@H](CO)O1
- composite z-score [1]: 1.54
- z-score [2]: 1.28 (inactive)
- z-score [3]: 0.275 (inactive)
- z-score [4]: 1.06 (inactive)
- composite z-score [5]: 2.2
- z-score [6]: 0.943 (inactive)
- composite z-score [7]: -0.116
- composite z-score [8]: 0.615
- composite z-score [9]: 1.12
- composite z-score [10]: 0.109
- composite z-score [11]: 1.19
- composite z-score [12]: -0.0927
- composite z-score [13]: -0.515
- z-score [14]: -0.439 (inactive)
- composite z-score [15]: 1.16
- composite z-score [16]: 1.01
- composite z-score [17]: 0.298
- composite z-score [18]: 1.04
- composite z-score [19]: 0.606
- composite z-score [20]: -0.117

SMILES: Cc1ccc(S(=O)(=O)N[C@H]2COC(=O)CC=C[C@@H](C)COC(=O)CC=C[C@@H]2C)cc1
- composite z-score [1]: 0.683
- z-score [2]: 0.611 (inactive)
- z-score [3]: 0.174 (inactive)
- z-score [4]: 0.247 (inactive)
- composite z-score [5]: -0.953
- z-score [6]: 0.682 (inactive)
- composite z-score [7]: 0.296
- composite z-score [8]: 1.8
- composite z-score [9]: -0.207
- composite z-score [10]: -0.281
- composite z-score [11]: 0.549
- composite z-score [12]: -0.789
- composite z-score [13]: -1.26
- z-score [14]: 0.597 (inactive)
- composite z-score [15]: 0.813
- composite z-score [16]: 0.448
- composite z-score [17]: 0.823
- composite z-score [18]: 1.4
- composite z-score [19]: 2.04
- composite z-score [20]: 1.36

SMILES: COC(=O)CC=C[C@@H](C)[C@@H](C=NO[C@H](C)c1cn([C@H](CO)Cc2ccccc2)nn1)NS(=O)(=O)c1ccc(C)cc1
- composite z-score [1]: 0.915
- z-score [2]: -0.798 (inactive)
- z-score [3]: 0.359 (inactive)
- z-score [4]: -0.824 (inactive)
- composite z-score [5]: 0.786
- z-score [6]: -0.297 (inactive)
- composite z-score [7]: -0.0407
- composite z-score [8]: 0.857
- composite z-score [9]: -0.0329
- composite z-score [10]: 0.168
- composite z-score [11]: 0.182
- composite z-score [12]: 0.0644
- composite z-score [13]: -0.0281
- z-score [14]: 0.0956 (inactive)
- composite z-score [15]: 0.532
- composite z-score [16]: 0.0796
- composite z-score [17]: 0.264
- composite z-score [18]: 0.226
- composite z-score [19]: 0.0568
- composite z-score [20]: -0.119

SMILES: CCOC(=O)[C@H](Cc1ccccc1)NC(=O)CCC1CC(OC(=O)NCCc2ccc(F)cc2)CC2(CCCC(COC(=O)NCc3ccccc3)O2)O1 (stereo not given in full)
- composite z-score [1]: 1.56
- z-score [2]: -0.522 (inactive)
- z-score [3]: 0.653 (inactive)
- z-score [4]: 0.6 (inactive)
- composite z-score [5]: 0.999
- z-score [6]: 0.413 (inactive)
- composite z-score [7]: -0.0965
- composite z-score [8]: 0.644
- composite z-score [9]: 1.04
- composite z-score [10]: -0.0146
- composite z-score [11]: 0.857
- composite z-score [12]: -0.208
- composite z-score [13]: -0.614
- z-score [14]: 0.207 (inactive)
- composite z-score [15]: 1.16
- composite z-score [16]: 0.572
- composite z-score [17]: 0.33
- composite z-score [18]: 0.76
- composite z-score [19]: 0.529
- composite z-score [20]: 0.0158

SMILES: CCCNC(=O)OC[C@H]1O[C@H](CCON=C(C)CCN2CCCc3nc(C)c(C)cc32)C=C[C@@H]1Oc1ccc(OC)cc1
- composite z-score [1]: 1.55
- z-score [2]: -0.663 (inactive)
- z-score [3]: -0.604 (inactive)
- z-score [4]: -0.0042 (inactive)
- composite z-score [5]: 2.38
- z-score [6]: 1.05 (inactive)
- composite z-score [7]: 0.0408
- composite z-score [8]: 0.634
- composite z-score [9]: 0.991
- composite z-score [10]: 0.101
- composite z-score [11]: 0.333
- composite z-score [12]: 0.595
- composite z-score [13]: -0.237
- z-score [14]: 0.304 (inactive)
- composite z-score [15]: 0.653
- composite z-score [16]: 0.73
- composite z-score [17]: 0.509
- composite z-score [18]: 0.605
- composite z-score [19]: 0.687
- composite z-score [20]: 0.491

SMILES: Cc1ccc(S(=O)(=O)OC[C@H]2CN3[C@H](c4ccc(Br)cc4)[C@@H](C)CC[C@H]3C(=O)O2)cc1
- composite z-score [1]: 1.23
- z-score [2]: -0.855 (inactive)
- z-score [3]: -17.8 (active)
- z-score [4]: -3.38 (inactive)
- composite z-score [5]: 1.3
- z-score [6]: 2.18 (inactive)
- composite z-score [7]: -0.259
- composite z-score [8]: 1.24
- composite z-score [9]: 0.323
- composite z-score [10]: -0.136
- composite z-score [11]: 0.579
- composite z-score [12]: -0.285
- composite z-score [13]: -0.207
- z-score [14]: -0.649 (inactive)
- composite z-score [15]: 0.725
- composite z-score [16]: -0.204
- composite z-score [17]: -0.0807
- composite z-score [18]: -0.0668
- composite z-score [19]: 0.459
- composite z-score [20]: 0.355

SMILES: CCCCc1nc2c(c3c1C[C@H](C)OC3)CN(CCOc1ccccc1)CC2
- composite z-score [1]: 1.44
- z-score [2]: -2.26 (inactive)
- z-score [3]: -4.02 (inactive)
- z-score [4]: 0.574 (inactive)
- composite z-score [5]: 1.62
- z-score [6]: 0.976 (inactive)
- composite z-score [7]: -0.005
- composite z-score [8]: 0.339
- composite z-score [9]: 0.732
- composite z-score [10]: 0.219
- composite z-score [11]: 0.489
- composite z-score [12]: 0.107
- composite z-score [13]: -0.277
- z-score [14]: -1.21 (inactive)
- composite z-score [15]: 0.632
- composite z-score [16]: 0.427
- composite z-score [17]: 0.681
- composite z-score [18]: 1.27
- composite z-score [19]: 0.302
- composite z-score [20]: 0.765

SMILES: COC(=O)CC=C[C@H](C)[C@@H](OCc1cccc(Br)c1)[C@@H](C)[C@H](OC)C1CCCCC1
- composite z-score [1]: -0.0514
- z-score [2]: 0.738 (inactive)
- z-score [3]: -1.28 (inactive)
- z-score [4]: 0.99 (inactive)
- composite z-score [5]: -0.412
- z-score [6]: 0.276 (inactive)
- composite z-score [7]: -0.166
- composite z-score [8]: 0.32
- composite z-score [9]: -1
- composite z-score [10]: -0.237
- composite z-score [11]: 0.242
- composite z-score [12]: -0.462
- composite z-score [13]: -0.233
- z-score [14]: -0.256 (inactive)
- composite z-score [15]: -0.0117
- composite z-score [16]: -1.16
- composite z-score [17]: 0.153
- composite z-score [18]: -0.449
- composite z-score [19]: 0.515
- composite z-score [20]: 1.34
